From PubChem BioAssay
Shown are actives, neighbours in structure and some others; about 0.9% of the full set was active somewhere.
TDP1 block – TDP1 (human) enzyme inhibition; Q9NUW8; recombinant TDP1, AlphaScreen DNA substrate cleavage; Potency, µM (top dose mostly 130 µM), for inactives: at the top dose activity change, negative = inhibition, hits mostly inhibitors; 0.28% of 350,000 active; AID 485290; further: nearly all actives have a fitted effect of over 40% in size
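Recombinant E. coli-expressed Tdp1 (1 nM) preincubated with compound 15 min at RT, then 5'-biotin/3'-phosphotyrosine-FITC DNA substrate (15 nM) added for 5 min. AlphaScreen beads (10 ug/ml) added, 10 min RT; tyrosine-FITC cleavage read as signal loss.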
GCN5L2 inh – GCN5L2 (KAT2A) acetyltransferase inhibition | 0.21% of 390,000 active | GCN5L2 HAT assay, ThioGlo1 CoA-SH fluorescence | Potency, µM (series often up to 58.9 µM), for the others: top-dose activity change, negative = inhibition, actives largely listed as inhibitors | Q92830 | AID 504327
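GCN5L2 (20nM final) in 50mM HEPES, 0.1mM EDTA pH 7.5, 0.01% Tween-20 was preincubated 15 min at room temperature with compound, then given ThioGlo1 (50uM), H3(1-25) peptide (75uM) and acetyl-CoA (70uM); CoA-thiol fluorescence (Ex340/Em540) was read at 0 and 20 min.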
APEX1 inh – APE1 (human) endonuclease inhibition | recombinant APE1, TAMRA/BHQ-2 abasic DNA cleavage fluorescence | 0.35% of 350,000 active | Potency, µM (series often up to 65.8 µM), without a hit: top-dose activity change, negative = inhibition, usual class: inhibitors | P27695 | AID 2517;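 further: plate controls were vehicle for no effect and reference inhibitor for full effect; nearly all actives have a fitted effect of over 55% in size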
Target sequence (P27695 whole entry, looked up): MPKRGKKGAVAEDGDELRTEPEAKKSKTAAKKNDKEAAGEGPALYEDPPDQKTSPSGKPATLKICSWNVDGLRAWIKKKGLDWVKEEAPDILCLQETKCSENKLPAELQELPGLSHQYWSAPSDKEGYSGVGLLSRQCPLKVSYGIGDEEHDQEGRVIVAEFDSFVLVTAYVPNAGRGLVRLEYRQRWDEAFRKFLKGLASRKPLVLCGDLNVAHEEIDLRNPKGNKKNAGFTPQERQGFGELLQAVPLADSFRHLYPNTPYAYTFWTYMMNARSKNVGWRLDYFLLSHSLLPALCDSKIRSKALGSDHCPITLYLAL
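Incision of a quenched TAMRA/BHQ-2 THF abasic-site duplex (50 nM) by 0.75 nM APE1, after 15 min compound preincubation, measured as fluorescence increase over three 60 s reads. Values normalized to buffer, DMSO and NSC13755 control wells.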
BLM inh – Bloom syndrome helicase (human) inhibition. AID 2528. Potency, µM (highest dose often 56.1 µM), without a hit: at the top dose activity change, negative = inhibition, usual class: inhibitors. 0.2% of 350,000 active. recombinant BLM DNA unwinding, fluorescence dequenching;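 further: plate controls were vehicle for no effect and no enzyme for full effect; nearly all actives have a fitted effect of over 35% in size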
LMNA splice mod – modulators of lamin A splicing. HeLa LMNA splicing GFP/RFP minigene ratio, 48 h. Potency, µM (series often up to 46.1 µM), for inactives: top-dose ratio change, negative = inhibition, hits mostly inhibitors. 0.01% of 200,000 active. AID 1487; active means well fitted inhibition curve with a large enough effect in the signal ratio, with a control signal flat, not every such curve was filed as active; inconclusive means small, poorly fitted or top-dose-only effect, or effect the other way, or a change in a side signal; the % refers to the signal ratio
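Read-out is the ratio of GFP to DsRed2 object intensity, acquired by 488 nm laser-scanning cytometry on HeLa lamin A-EGFP minigene reporter cells. Compound incubation 48 hrs at 37 °C in Opti-MEM with 2% FBS; DMSO 0.5% final.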
RECQ1 inh-1 – RECQ1 (human) helicase inhibition. P46063. RECQ1 DNA unwinding, red fluorescence kinetic read. Potency, µM (titrated, usually from 57.3 µM), without a hit: at the top dose activity, negative = inhibition, actives largely listed as inhibitors. 0.54% of 240,000 active. AID 2549;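 further: plate controls were vehicle for no effect and no enzyme for full effect; nearly all actives have a fitted effect of over 30% in size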
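50 nM RECQ1T1 preincubated 15 min with compound in Tris pH 8.0 buffer with MgCl2, DTT, Tween-20 and 2.5 ug/ml poly(dI-dC); started with 200 nM TAMRA/BHQ-2 forked duplex and 2 mM ATP. Unwinding read as fluorescence (525/598 nm), two reads 2 h apart.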
RECQ1 conf – confirmation of human RECQ1 helicase inhibitors; RECQ1 helicase DNA unwinding, fluorescence; AID 2708; Potency, µM (series often up to 229 µM), inactives show at the top dose activity change, negative = inhibition, usual class: inhibitors; shares compounds with RECQ1 inh-1; 28% of 610 active; further: nearly all actives have a fitted effect of over 45% in size
ADP FP counter – ADP displacement flagged in RECQ1 inhibitor counter-screen; shares compounds with RECQ1 inh-1; ADP fluorescence polarization displacement counterscreen; Potency, µM (doses to about 228 µM), without a hit: at the top dose activity change, negative = inhibition, most hits filed as inhibitors; 27% of 530 active; further: nearly all actives have a fitted effect of over 45% in size
RECQ1 inh-2 – RECQ1 helicase inhibition confirmed, round 2 | AID 504841 | Potency, µM (top dose mostly 119 µM), without a hit: top-dose activity, negative = inhibition, usual class: inhibitors | shares compounds with RECQ1 inh-1 | recombinant RECQ1 DNA unwinding, red fluorescence | 15% of 1,100 active; further: nearly all actives have a fitted effect of over 50% in size
An asterisk follows results filed as active; i = inactive; u = inconclusive; x = no result shown; [ ] = remark or other dose. Unless noted, the call rests on the fitted dose curve; in most records, active means well fitted curve in the direction sought with a large enough effect; inconclusive means small, poorly fitted or top-dose-only effect, or another doubt; inactive means no such curve, though single readings can be large; an effect the other way counts as inactive or inconclusive. Unless noted, on the % scale 0 is the no-effect control and ±100 the full control effect; potency means the concentration at half of the fitted maximal effect.

SMILES	TDP1 block	GCN5L2 inh	APEX1 inh	BLM inh	LMNA splice mod	RECQ1 inh-1	RECQ1 inh-2	others
O=C(O)CC/C(=C\c1ccc(Cl)c([N+](=O)[O-])c1)c1nc2ccccc2s1	-3%	1%	4%	-8%	6%	-2%	x
C=CCn1c(NC(=O)c2ccc(Br)o2)c(S(=O)(=O)c2ccccc2)c2nc3ccccc3nc21	4%	-11%	u	u	u	u	-13%
CCNC(=O)[C@@H]1CCCN1C(=O)[C@H](CCCN=C(N)N)NC(=O)[C@H](CC(C)C)NC(=O)[C@@H](Cc1c[nH]c2ccccc12)NC(=O)[C@H](Cc1ccc(O)cc1)NC(=O)[C@H](CO)NC(=O)[C@H](Cc1c[nH]c2ccccc12)NC(=O)[C@H](Cc1cnc[nH]1)NC(=O)[C@@H]1CCC(=O)N1	x	-13%	x	26%	x	x	x
C=C(C)CC(C)(C)C	6%	0%	12%	2%	x	15%	x
COc1ccc(CNS(=O)(=O)c2cc3c(cc2Cl)NC(=O)CO3)cc1	8%	-16%	-7%	2%	5%[46 µM]	x	x
COc1cc(/C=N/N2C(=O)CSC2=S)cc(Br)c1O	u	-8%	u	-6%	3%[46 µM]	35µM*	x	RECQ1 conf=u
O=C(O)CCC(=O)N1CCc2cc(S(=O)(=O)NCc3cccs3)ccc21	3%	0%	-7%	-2%	-2%	-2%	x	RECQ1 conf=7%;ADP FP counter=-1%
COc1ccc(-c2cc(=O)c3cc(O)ccc3o2)cc1	5%	-6%	1%	0%	x	u	-18%
CCCCCC(O)/C=C/C=C\CCCCCCCC(=O)O (configuration not stated)	4%	x	2%	-7%	x	i	x
CCN(CC)CCOc1c(Br)ccc2c1sc1nc3n(c(=O)c12)CCC3	x	-7%	0%	177%	8%	u	-23%
COc1cccc(C(C(=O)NCc2ccco2)N(C(=O)Cn2nnc3ccccc32)C2CC2)c1OC (configuration not stated)	1%	-4%	0%	-1%	-1%	u	-11%
O=C(O)CCC(=O)N1N=C(c2ccco2)CC1c1ccco1 (configuration not stated)	x	-21%	-29%	-5%	x	x	x
Cc1ccccc1N(C)C1=N[S+](=O)([O-])c2ccccc21	1%	x	x	x	x	x	x
CS/C(=N\S(=O)(=O)c1cccs1)NC(=O)CSc1nc2ccccc2s1	-6%	u	6%	-22%	-7%	u	u
Cc1ccc(CCNC(=O)CCCn2c(=O)c3cccn3c3ccc(F)cc32)cc1	-5%	-11%	x	-2%	u	x	x
CC1=Nc2ccccc2N=C(NC(=O)CSc2nnnn2-c2ccccc2)C1c1ccccc1 (configuration not stated)	3%	x	14%	-11%	u	3%	x	RECQ1 conf=0%;ADP FP counter=1%
Cc1noc(C)c1COc1ccc(C(=O)Nc2ccccc2)cc1	3%	-6%	-6%	-2%	u	-13%	x	RECQ1 conf=2%;ADP FP counter=u
CC(C)[C@H](NC(=O)[C@H](CC(=O)O)NC(=O)CNC(=O)[C@@H](N)CCCN=C(N)N)C(=O)O	10%	-7%	0%	-3%	x	-6%	x
C=CCOC(=O)N[C@H](/C(C(=O)OC)=C(\C)NCc1ccccc1)c1cccc(F)c1	-1%	x	2%	-10%	x	2%	x
Cc1noc(C)c1COc1ccc(C(=O)NCc2ccccn2)cc1	5%	-3%	-1%	-1%	-5%	0%	x	RECQ1 conf=4%;ADP FP counter=u
COc1ccc(C2CC(c3ccccc3)Oc3cc(OC)ccc32)cc1 (configuration not stated)	-9%	x	-6%	-10%	x	-10%	x
Cc1ccc(CSC2=Nc3ccccc3C3=NC(CC(=O)NCc4ccco4)C(=O)N23)cc1 (configuration not stated)	2%	-26%	-11%	2%	8%	u	u
O=C(O)c1ccc2cc(-c3ccc(O)c(C45CC6CC(CC(C6)C4)C5)c3)ccc2c1	13%	x	1%	-25%	x	i	x
Cc1ccc(CSC2=NS(=O)(=O)c3ccccc32)cc1	-2%	x	x	x	x	x	x
Cc1cc(C)n2c(SC/C(O)=C(\C#N)c3nc4ccccc4[nH]3)nnc2n1	u	-12%	u	-27%	-3%	u	u
SMILES	TDP1 block	GCN5L2 inh	APEX1 inh	BLM inh	LMNA splice mod	RECQ1 inh-1	RECQ1 inh-2	others
Cc1ccc(/C=C2/SC(=O)NC2=S)o1	u	u	13µM*	-12%	x	18µM*	u	RECQ1 conf=13%[114 µM];ADP FP counter=35µM*
Cc1cc(N/N=C(/CCC(=O)O)C(=O)O)nc2ccccc12	8%	-4%	u	2%	-3%	-4%	x	RECQ1 conf=9%;ADP FP counter=-13%
Cc1ccc(S(=O)(=O)N2CCN(c3nc(-c4cccs4)nc4ccccc34)CC2)c(C)c1	-2%	x	x	x	x	x	x
CCOC(=O)c1ccc(N2N=C(C)/C(=C/C=C/c3ccco3)C2=O)cc1	10%	-13%	4%	6%	0%	u	-3%
CCn1c(SCC(=O)NCc2ccco2)nc2ccccc2c1=O	4%	u	4%	3%	x	u	-11%
COc1ccc(C2c3c(N)nc(CCCc4ccccc4)nc3Oc3ccc4ccccc4c32)cc1OC (configuration not stated)	1%	x	x	x	x	x	x
COc1ccc(CNC(=O)c2cccc(NC3=NC4CS(=O)(=O)CC4S3)c2)cc1 (configuration not stated)	x	0%	21%	0%	x	x	x
Cc1cc2c(s1)c1cnn(Cc3ccc(C(F)(F)F)cc3F)c(=O)c1n2C	-2%	x	x	x	x	x	x
COc1ccc(NC=O)c(C(=O)CCNC(C)=O)c1	9%	0%	-3%	4%	x	-8%	x
O=C(CSc1nc(-c2ccccc2)nc2c1Cc1ccccc1O2)N1CCCCC1	1%	0%	x	-4%	x	x	x
CC(C)(C)C(=O)/C(C#N)=C/c1cccs1	6%	-25%	-7%	0%	x	-3%	x
CC1CCC2(CC1)NC(=O)N(CC(=O)Nc1sc3c(c1C(N)=O)CCC3)C2=O (configuration not stated)	u	-28%	u	u	-9%[46 µM]	32µM*	u
Nc1ncnc2c1[nH]c(=S)n2C1OC(CO)C(O)C1O (configuration not stated)	1%	x	x	x	x	x	x
O=C(O)CCCCn1c(SCc2ccccc2Cl)nc2ccsc2c1=O	6%	-15%	13%	-1%	u	-9%	x	RECQ1 conf=10%;ADP FP counter=3%
